The values that follow come from PMC5540273 (PLoS ONE, 2017).

Conditions in all cases: concentration: 1 μM, replicates: in singlicate; n = 1
The subject of experiment [1] is MYO3B.
For experiment [2], the system named is T1, NDR1.
T1 construct: gene STK38

Experiment [3] has as its system NDR2.
The subject of experiment [4] is NEK10.
In experiment [5] the test system is NEK11.
Experiment [6] concerns NEK1.
Experiment [7] deals with NEK2.
The test system of experiment [8] is NEK3.
For experiment [9], the system named is NEK4.
The test system of experiment [10] is NEK5.
Experiment [11] concerns NEK6.
In experiment [12] the test system is NEK7.
For experiment [13], the system named is NEK9.
Experiment [14] relates to T2, NIK.
T2 construct: gene MAP3K14

In experiment [15] the test system is T3, NIM1.
T3 construct: gene MGC42105

Experiment [16] has as its system NLK.
The subject of experiment [17] is T4, OSR1.
T4 construct: gene OXSR1

Experiment [18] has as its system PAK1.
Experiment [19] relates to PAK2.
Experiment [20] concerns PAK3.
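Also: KINOMEscan kinase panel screen.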

In the case of `CN(C(=O)c1ccc(-c2cc(-c3c[nH]nc3-c3ccccn3)ccn2)cc1)C1CCOCC1` [GW810083], the “%Inh” value is recorded as 0% in experiment [1]; 3% in experiment [2]; 0% in experiment [3]; 0% in experiment [4]; 9% in [5]; 0% in [6]. For the same compound, the “%Inh” value is reported as 0% in experiment [7]; 16% in experiment [8]; 0% in [9]; 7% in experiment [10]; 6% in experiment [11]; 6% in [12]. In addition, the “%Inh” value in [13] worked out at 18%; in [14], 29%; in experiment [15], 20%; in [16] it was 0%; in experiment [17], 0%; in experiment [18], 0%. Besides, the “%Inh” value in experiment [19] and in experiment [20] was 0% in each case.

`COC(=O)Nc1nc2cc(Oc3ccc(NC(=O)Nc4cc(F)ccc4F)cc3)ccc2[nH]1.Cl` [GW701424]: the “%Inh” value in experiment [1] came out at 0%; in experiment [2] it was 26%; in [3], 0%; in [4] it was 8%; in experiment [5] it was 7%; in experiment [6], 0%. The “%Inh” value worked out at 0% in experiment [7]; 0% in experiment [8]; 0% in [9]; 3% in experiment [10]; 0% in experiment [11]; 0% in experiment [12]. Further, the “%Inh” value is recorded as 0% in experiment [13]; 44% in experiment [14]; 30% in [15]; 10% in experiment [16]; 14% in [17]; 0% in experiment [18]. The “%Inh” value in experiment [19] and in experiment [20] was 0% each time.

As to `O=C(NOCC1CC1)c1ccc(F)c(F)c1Nc1ccc(I)cc1Cl`, the “%Inh” value in experiment [1], in experiment [2], in experiment [3], in [4], in experiment [5] and in experiment [6] was 0% each time. Further, the “%Inh” value in experiment [7] amounted to 0%; in [8], 26%; in experiment [9], 0%; in experiment [10], 0%; in experiment [11], 0%; in [12] it was 0%. Also, the “%Inh” value in experiment [13], in experiment [14], in experiment [15], in [16], in [17] and in [18] was 0% throughout. Further, the “%Inh” value in experiment [19] and in experiment [20] was 0% each time.

For `COc1ccc(Nc2nccc(N3CCC(NC(=O)Nc4cccc(C(C)=O)c4)C3)n2)cc1` (centres unmarked) [GSK1379731], the “%Inh” value in [1] turned out to be 0%; in experiment [2], 0%; in [3] it was 0%; in experiment [4] it was 13%; in [5] it was 15%; in experiment [6] it was 0%. Also, the “%Inh” value in [7] worked out at 0%; in [8] it was 0%; in [9], 13%; in experiment [10], 3%; in experiment [11] it was 0%; in experiment [12] it was 0%. Further, the “%Inh” value in experiment [13] is given as 0%; in experiment [14], 2%; in [15], 12%; in experiment [16], 0%; in experiment [17] it was 16%; in experiment [18], 0%. Moreover, the “%Inh” value in [19] is listed as 6%; in experiment [20] it was 0%.

`CN1c2ccc(CNc3ccc(F)cc3)cc2-c2c(cnn2C)S1(=O)=O`: the “%Inh” value worked out at 0% in [1]; 16% in [2]; 0% in experiment [3]; 0% in [4]; 0% in experiment [5]; 1% in [6]. The “%Inh” value in experiment [7] amounted to 0%; in experiment [8], 28%; in experiment [9], 0%; in [10], 0%; in experiment [11], 0%; in experiment [12] it was 0%. For the same compound, the “%Inh” value in experiment [13], in experiment [14], in experiment [15], in experiment [16], in experiment [17] and in experiment [18] was 0% each time. Further, the “%Inh” value is 14% in [19] and 0% in experiment [20].

On to `[2H]C([2H])(c1cccc(C(F)(F)F)c1C)n1ccn2c(=O)nc(N3CCOCC3)cc12` [GSK2336394], for which the “%Inh” value in experiment [1] is reported as 0%; in experiment [2], 0%; in [3], 0%; in experiment [4] it was 7%; in [5], 0%; in [6] it was 0%. Further, the “%Inh” value worked out at 0% in experiment [7]; 1% in experiment [8]; 27% in experiment [9]; 4% in [10]; 0% in experiment [11]; 0% in experiment [12]. The “%Inh” value stood at 53% in [13]; 0% in experiment [14]; 13% in [15]; 0% in experiment [16]; 9% in experiment [17]; 0% in experiment [18]. Further, the “%Inh” value was 12% in experiment [19] and 13% in experiment [20].

Consider `NS(=O)(=O)CCc1cccc(Nc2nccc(-c3c(-c4cccc(NC(=O)c5c(F)cccc5F)c4)nn4ccccc34)n2)c1` [GSK336735], for which the “%Inh” value was found to be 4% in experiment [1]; 18% in experiment [2]; 0% in experiment [3]; 7% in experiment [4]; 0% in [5]; 0% in experiment [6]. Moreover, the “%Inh” value is on record as 22% in experiment [7]; 0% in experiment [8]; 19% in [9]; 8% in experiment [10]; 8% in experiment [11]; 11% in experiment [12]. For the same compound, the “%Inh” value in experiment [13] worked out at 57%; in experiment [14], 4%; in experiment [15], 15%; in experiment [16], 84%; in experiment [17] it was 10%; in experiment [18] it was 26%. Moreover, the “%Inh” value in [19] is given as 12%; in [20], 36%.
